Among all 5,500 compounds or so, about 2,000 (36%) were called active. Roughly 18% stayed inconclusive and do not appear here. The list shows a part of the results. Unmarked numbers belong to inactive results. Rule as the data show it: active = normalized growth mostly below about 0.91 (no sharp cut-off); inconclusive = no clear call, values can overlap the other calls; inactive = mostly above about 0.92.
Experiment: chemical genetic growth profiling, strain panel (AID 1159580);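 also: tested at 20 µM; growth read once vehicle control cultures reached saturation at 30 °C; 1 = growth at the plate median or of vehicle wells; lower values mean less growth of the strain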
Settings: S. cerevisiae deletion strains, growth OD
[1] = locus YCL061C, strain MRC1, hits give low values
[2] = locus YJL187C, strain SWE1, hits give low values

Compound `Cc1cc(=O)oc2cc(O)cc(O)c12` has a normalized growth (locus YAL021C, strain ccr4, hits give low values) of 0.968, a normalized growth (locus YAL026C, strain drs2, hits give low values) of 0.96 and a normalized growth (locus YAL030W, strain snc1, hits give low values) of 0.952. For the same compound, the normalized growth (locus YBL061C, strain skt5, hits give low values) was 0.958, the normalized growth (locus YBR009C, strain hhf1, hits give low values) was 0.949 and the normalized growth (locus YBR023C, strain chs3, hits give low values) was 0.949. It also gave a normalized growth (locus YBR171W, strain sec66, hits give low values) of 0.965, a normalized growth (locus YBR231C, strain swc5, hits give low values) of 0.975 and a normalized growth (locus YBR279W, strain paf1, hits give low values) of 0.969. For the same compound, the normalized growth (locus YCL011C, strain gbp2, hits give low values) was 0.95, the normalized growth (locus YCL016C, strain dcc1, hits give low values) was 0.966 and the normalized growth [1] was 0.983. The normalized growth (locus YCL069W, strain vba3, hits give low values) was 0.965, the normalized growth (locus YCR088W, strain abp1, hits give low values) was 0.958 and the normalized growth (locus YDL005C, strain med2, hits give low values) was 0.961. It also gave a normalized growth (locus YDL040C, strain nat1, hits give low values) of 0.958, a normalized growth (locus YDR001C, strain nth1, hits give low values) of 0.957 and a normalized growth (locus YDR069C, strain doa4, hits give low values) of 0.941. The normalized growth (locus YDR137W, strain rgp1, hits give low values) was 0.962, the normalized growth (locus YDR159W, strain sac3, hits give low values) was 0.932 and the normalized growth (locus YDR195W, strain ref2) was 0.925. For the same compound, the normalized growth (locus YDR297W, strain sur2, hits give low values) was 0.96, the normalized growth (locus YDR334W, strain swr1, hits give low values) was 0.948 and the normalized growth (locus YDR335W, strain msn5, hits give low values) was 0.978. For the same compound, the normalized growth (locus YDR392W, strain spt3, hits give low values) was 0.938, the normalized growth (locus YEL003W, strain gim4, hits give low values) was 0.978 and the normalized growth (locus YEL037C, strain rad23, hits give low values) was 0.929. The normalized growth (locus YEL061C, strain CIN8 (second series), hits give low values) was 0.951, the normalized growth (locus YER015W, strain faa2, hits give low values) was 0.998 and the normalized growth (locus YER016W, strain bim1, hits give low values) was 0.965. For the same compound, the normalized growth (locus YER111C, strain swi4, hits give low values) was 0.949, the normalized growth (locus YER155C, strain BEM2 (second series), hits give low values) was 0.932 and the normalized growth (locus YFR010W, strain ubp6, hits give low values) was 0.943. The normalized growth (locus YGL167C, strain pmr1, hits give low values) was 0.943, the normalized growth (locus YGL173C, strain kem1, hits give low values) was 0.97 and the normalized growth (locus YGL227W, strain vid30, hits give low values) was 0.95. For the same compound, the normalized growth (locus YGL240W, strain doc1, hits give low values) was 0.971, the normalized growth (locus YGL253W, strain hxk2, hits give low values) was 0.995 and the normalized growth (locus YHR013C, strain ard1, hits give low values) was 0.948. For the same compound, the normalized growth (locus YHR027C, strain rpn1, hits give low values) was 0.964, the normalized growth (locus YHR142W, strain chs7, hits give low values) was 0.94 and the normalized growth (locus YJL092W, strain hpr5, hits give low values) was 0.969. It also gave a normalized growth (locus YJL095W, strain BCK1 (second series), hits give low values) of 0.974, a normalized growth (locus YJL115W, strain asf1, hits give low values) of 0.958 and a normalized growth (locus YJL129C, strain trk1, hits give low values) of 0.946. The normalized growth (locus YJL154C, strain vps35, hits give low values) was 0.971, the normalized growth (locus YJL164C, strain tpk1, hits give low values) was 0.978 and the normalized growth (locus YJL166W, strain qcr8, hits give low values) was 0.983. For the same compound, the normalized growth [2] was 0.968, the normalized growth (locus YKL160W, strain elf1, hits give low values) was 0.981 and the normalized growth (locus YKR026C, strain gcn3, hits give low values) was 0.944. For the same compound, the normalized growth (locus YKR091W, strain srl3, hits give low values) was 0.962, the normalized growth (locus YLL001W, strain dnm1, hits give low values) was 0.948 and the normalized growth (locus YLL026W, hits give low values) was 0.97. It also gave a normalized growth (locus YLL041C, strain sdh2, hits give low values) of 0.977, a normalized growth (locus YLR027C, strain aat2, hits give low values) of 0.945 and a normalized growth (locus YLR221C, strain rsa3, hits give low values) of 0.977. It also gave a normalized growth (locus YLR258W, strain gsy2, hits give low values) of 0.966, a normalized growth (locus YLR262C, strain YPT6 (second series), hits give low values) of 0.977 and a normalized growth (locus YLR320W, strain mms22, hits give low values) of 0.962. For the same compound, the normalized growth (locus YLR342W, strain FKS1, hits give low values) was 0.958, the normalized growth (locus YLR357W, strain rsc2, hits give low values) was 0.939 and the normalized growth (locus YLR370C, strain arc18, hits give low values) was 0.932. For the same compound, the normalized growth (locus YLR384C, strain iki3, hits give low values) was 0.957, the normalized growth (locus YML120C, strain ndi1, hits give low values) was 0.954 and the normalized growth (locus YMR058W, strain fet3, hits give low values) was 0.967. For the same compound, the normalized growth (locus YMR125W, strain sto1, hits give low values) was 0.935, the normalized growth (locus YMR129W, hits give low values) was 0.969 and the normalized growth (locus YMR205C, strain PFK2, hits give low values) was 0.932. For the same compound, the normalized growth (locus YMR231W, strain pep5, hits give low values) was 1, the normalized growth (locus YNL071W, strain lat1, hits give low values) was 0.972 and the normalized growth (locus YNL209W, strain ssb2, hits give low values) was 0.965. The normalized growth (locus YNL248C, strain rpa49, hits give low values) was 0.996, the normalized growth (locus YNL322C, strain KRE1 (second series), hits give low values) was 0.95 and the normalized growth (locus YNR049C, strain mso1, hits give low values) was 0.954. It also gave a normalized growth (locus YOR001W, strain rrp6, hits give low values) of 0.979, a normalized growth (locus YOR070C, strain gyp1, hits give low values) of 0.973 and a normalized growth (locus YOR080W, strain dia2, hits give low values) of 0.965. For the same compound, the normalized growth (locus YOR083W, strain WHI5, hits give low values) was 0.988, the normalized growth (locus YOR106W, strain vam3, hits give low values) was 0.964 and the normalized growth (locus YOR265W, strain rbl2, hits give low values) was 0.976. It also gave a normalized growth (locus YOR270C, strain vph1, hits give low values) of 0.894, a normalized growth (locus YOR290C, strain snf2, hits give low values) of 0.939 and a normalized growth (locus YPL051W, strain arl3, hits give low values) of 0.982. It also gave a normalized growth (locus YPL078C, strain atp4, hits give low values) of 0.969, a normalized growth (locus YPL106C, strain sse1, hits give low values) of 0.927 and a normalized growth (locus YPL240C, strain hsp82, hits give low values) of 0.985.
For `CCCCCCc1cc2c(C)cc(=O)oc2cc1O`, the normalized growth (locus YAL013W, strain DEP1, hits give low values) was 0.979, the normalized growth (locus YBR229C, strain ROT2, hits give low values) was 0.895 (active) and the normalized growth [1] was 0.968. The normalized growth (locus YDL101C, strain DUN1, hits give low values) was 1.02, the normalized growth (locus YDL134C, strain PPH21, hits give low values) was 0.976 and the normalized growth (locus YDR150W, strain NUM1, hits give low values) was 0.996. It also gave a normalized growth (locus YEL061C, strain CIN8, hits give low values) of 0.966, a normalized growth (locus YGR078C, strain PAC10, hits give low values) of 0.996 and a normalized growth (locus YGR229C, strain SMI1, hits give low values) of 0.976. The normalized growth (locus YHR030C, strain SLT2, hits give low values) was 0.922, the normalized growth (locus YHR087W, strain rtc3, hits give low values) was 0.725 (active) and the normalized growth [2] was 0.938. For the same compound, the normalized growth (locus YJR043C, strain POL32, hits give low values) was 1.03, the normalized growth (locus YJR075W, strain HOC1, hits give low values) was 0.888 (active) and the normalized growth (locus YKL190W, strain CNB1, hits give low values) was 0.959. The normalized growth (locus YLR039C, strain RIC1, hits give low values) was 0.721 (active), the normalized growth (locus YLR058C, strain SHM2 (second series), hits give low values) was 0.981 and the normalized growth (locus YLR085C, strain ARP6, hits give low values) was 0.864. For the same compound, the normalized growth (locus YLR262C, strain YPT6, hits give low values) was 0.782 (active), the normalized growth (locus YML094W, strain GIM5, hits give low values) was 0.918 and the normalized growth (locus YMR219W, strain ESC1, hits give low values) was 0.973. For the same compound, the normalized growth (locus YMR263W, strain SAP30, hits give low values) was 0.976, the normalized growth (locus YMR307W, strain GAS1, hits give low values) was 0.803 and the normalized growth (locus YNL153C, strain GIM3, hits give low values) was 0.965. For the same compound, the normalized growth (locus YNL298W, strain CLA4 (second series), hits give low values) was 0.942, the normalized growth (locus YNL322C, strain KRE1, hits give low values) was 0.989 and the normalized growth (locus YNR030W, strain Alg12, hits give low values) was 0.927. For the same compound, the normalized growth (locus YOL006C, strain TOP1, hits give low values) was 0.863, the normalized growth (locus YPL055C, strain LGE1, hits give low values) was 0.896 and the normalized growth (locus YPL241C, strain CIN2, hits give low values) was 0.932. The normalized growth (locus YPR135W, strain CTF4, hits give low values) was 0.792.
